Where “and” joins values, the source holds several entries; their conditions need not be identical. Identical values can stand only once. Among all 5,500 compounds or so, about 2,000 (36%) were called active. Inconclusive results (about 18%) are left out. No stated cut-off is given here; in the data, active means normalized growth mostly below about 0.91 (no sharp cut-off); inconclusive means no clear call, values can overlap the other calls; inactive means mostly above about 0.92. Some of the results follow.
Test: chemical genetic growth profiling, strain panel (AID 1159580);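 further: tested at 20 µM; growth read once vehicle control cultures reached saturation at 30 °C; 1 = growth at the plate median or of vehicle wells; lower values mean less growth of the strain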
Conditions: S. cerevisiae deletion strains, growth OD

Measured: normalized growth

CCCCCCCCCCCCC[N+](C)(C)Cc1ccccc1
active: locus YAL013W, strain DEP1, active compounds read low 0.0555 | locus YAL021C, strain ccr4, active compounds read low 0.0637 | locus YAL026C, strain drs2, active compounds read low 0.0609 | locus YAL030W, strain snc1, active compounds read low 0.0556 | locus YBL061C, strain skt5, active compounds read low 0.0585 | locus YBR009C, strain hhf1, active compounds read low 0.0639 | locus YBR021W, strain FUR4, active compounds read low 0.0876 | locus YBR023C, strain chs3, active compounds read low 0.0617 | locus YBR171W, strain sec66, active compounds read low 0.0746 | locus YBR229C, strain ROT2, active compounds read low 0.0463 | locus YBR231C, strain swc5, active compounds read low 0.0605 | locus YBR279W, strain paf1, active compounds read low 0.0571 | locus YCL011C, strain gbp2, active compounds read low 0.0555 | locus YCL016C, strain dcc1, active compounds read low 0.0666 | locus YCL029C, strain bik1, active compounds read low 0.0604 | locus YCL069W, strain vba3, active compounds read low 0.0638 | locus YCR088W, strain abp1, active compounds read low 0.059 | locus YDL005C, strain med2, active compounds read low 0.073 | locus YDL035C, strain GPR1, active compounds read low 0.0501 | locus YDL040C, strain nat1, active compounds read low 0.0568 | locus YDL074C, strain BRE1, active compounds read low 0.078 | locus YDL101C, strain DUN1, active compounds read low 0.0549 | locus YDL134C, strain PPH21, active compounds read low 0.0476 | locus YDL185W, strain tfp1, active compounds read low 0.0592 | locus YDL192W, strain arf1, active compounds read low 0.0605 | locus YDR001C, strain nth1, active compounds read low 0.0567 | locus YDR069C, strain doa4, active compounds read low 0.0672 | locus YDR101C, strain arx1, active compounds read low 0.0615 | locus YDR137W, strain rgp1, active compounds read low 0.12 | locus YDR159W, strain sac3, active compounds read low 0.0884 | locus YDR162C, strain NBP2, active compounds read low 0.0468 | locus YDR195W, strain ref2 0.118 | locus YDR297W, strain sur2, active compounds read low 0.0581 | locus YDR318W, strain mcm21, active compounds read low 0.063 | locus YDR334W, strain swr1, active compounds read low 0.0601 | locus YDR335W, strain msn5, active compounds read low 0.0563 | locus YDR388W, active compounds read low 0.0567 | locus YDR392W, strain spt3, active compounds read low 0.0701 | locus YDR502C, strain sam2, active compounds read low 0.0651 | locus YEL003W, strain gim4, active compounds read low 0.0517 | locus YEL037C, strain rad23, active compounds read low 0.0542 | locus YEL061C, strain CIN8 (second series), active compounds read low 0.0587 | locus YEL061C, strain CIN8, active compounds read low 0.0483 | locus YER015W, strain faa2, active compounds read low 0.0622 | locus YER016W, strain bim1, active compounds read low 0.063 | locus YER110C, active compounds read low 0.0733 | locus YER111C, strain swi4, active compounds read low 0.0674 | locus YER155C, strain BEM2 (second series), active compounds read low 0.0862 | locus YER155C, strain BEM2, active compounds read low 0.0618 | locus YER167W, strain BCK2, active compounds read low 0.0502 | locus YFR010W, strain ubp6, active compounds read low 0.0662 | locus YGL078C, strain dbp3, active compounds read low 0.0681 | locus YGL086W, strain mad1, active compounds read low 0.0582 | locus YGL167C, strain pmr1, active compounds read low 0.0698 | locus YGL173C, strain kem1, active compounds read low 0.0657 | locus YGL227W, strain vid30, active compounds read low 0.0603 | locus YGL240W, strain doc1, active compounds read low 0.0764 | locus YGL248W, strain PDE1, active compounds read low 0.0462 | locus YGL253W, strain hxk2, active compounds read low 0.0524 | locus YGR078C, strain PAC10, active compounds read low 0.0524 | locus YGR135W, strain pre9, active compounds read low 0.0647 | locus YGR229C, strain SMI1, active compounds read low 0.0592 | locus YGR252W, strain gcn5, active compounds read low 0.206 | locus YHR013C, strain ard1, active compounds read low 0.102 | locus YHR027C, strain rpn1, active compounds read low 0.0626 | locus YHR030C, strain SLT2, active compounds read low 0.0492 and 0.104 | locus YHR079C, strain IRE1 (second series), active compounds read low 0.0567 | locus YHR079C, strain IRE1, active compounds read low 0.111 | locus YHR094C, strain hxt1, active compounds read low 0.058 | locus YHR129C, strain ARP1, active compounds read low 0.0544 | locus YHR142W, strain chs7, active compounds read low 0.0737 | locus YHR200W, strain rpn10, active compounds read low 0.0601 | locus YIL066C, strain RNR3, active compounds read low 0.0508 | locus YIL073C, strain SPO22, active compounds read low 0.129 | locus YIL125W, strain kgd1, active compounds read low 0.0665 | locus YIR030C, strain dcg1, active compounds read low 0.0594 | locus YJL092W, strain hpr5, active compounds read low 0.0601 | locus YJL095W, strain BCK1 (second series), active compounds read low 0.0575 | locus YJL095W, strain BCK1, active compounds read low 0.0546 and 0.0934 | locus YJL115W, strain asf1, active compounds read low 0.0698 | locus YJL129C, strain trk1, active compounds read low 0.0815 | locus YJL134W, strain LCB3, active compounds read low 0.0471 | locus YJL154C, strain vps35, active compounds read low 0.0584 | locus YJL164C, strain tpk1, active compounds read low 0.0596 | locus YJL166W, strain qcr8, active compounds read low 0.0642 | locus YJL168C, strain set2, active compounds read low 0.0571 | locus YJL187C, strain SWE1 (second series), active compounds read low 0.0466 | locus YJR043C, strain POL32, active compounds read low 0.0593 | locus YJR066W, strain TOR1, active compounds read low -0.000757

— PubChem BioAssay AID1159580 (chemical genetic matrix, 2015)
